Source: PubChem BioAssay
Compounds with a hit are over-represented: about 12% of the library has one in this group of screens.
NS1 function inh = qHTS Assay for Inhibitors of Influenza NS1 Protein Function. Potency, µM (top dose mostly 46.1 µM), inactives show top-dose activity, positive = more growth. hit rate 0.4% among 270,000. AID 2326, 2010; note: potency is the fitted concentration of half-maximal effect; actives are rising curves; nearly all actives have a fitted effect of over 50% in size
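Compounds were scored for reversing the slow growth caused by influenza A NS1 in S. cerevisiae, measured by optical density at 600 nm. Assay medium contained 2% galactose at pH 6.0; NS1-free yeast of the same strain were the positive control.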
CHX counter-1 = Cycloheximide Counterscreen for Small Molecule Inhibitors of Shiga Toxin. cell reporter, cycloheximide protein synthesis inhibition counterscreen. max response, %. hit rate 12% among 300,000. AID 2314, 2010; in the data active = max response mostly above about 13%, no sharp cut-off; inactive = mostly below about 14%; note: read at 38.3 µM for the half of the compounds with a filed dose; 0% is about no effect
Shiga inhibitor = A qHTS for Small Molecule Inhibitors of Shiga Toxin | hit rate 9.2% among 290,000 | AID 2315, 2010 | inhibition, % at 38.7 µM | Vero cells, Shiga toxin protein synthesis inhibition reporter; in the data active = inhibition mostly above about 28%, no sharp cut-off; inactive = mostly below about 43%; note: 0% is about no effect
SARS PLP yeast = qHTS of Yeast-based Assay for SARS-CoV PLP; S. cerevisiae expressing SARS-CoV PLpro, growth rescue; Potency, µM (doses to about 32.9 µM), without a hit: top-dose activity, positive = growth rescue, usual class: activators; hit rate 0.19% among 330,000; note: potency is the fitted concentration of half-maximal effect; 0% is about no effect; nearly all actives have a fitted effect of over 55% in size
CHX counter-2 = Cycloheximide Counterscreen for Small Molecule Inhibitors of Shiga Toxin (Confirmatory). shares compounds with Shiga inhibitor. hit rate 3% among 510. AID 2318, 2010. Potency, µM (highest dose often 38.3 µM), for the others: at the highest dose activity (activation), usual class: activators. Cycloheximide counterscreen, protein synthesis reporter, Shiga toxin assay; note: potency is the fitted concentration of half-maximal effect; 0% is about no effect
Starred values were filed as active, the others as inactive; ? = inconclusive; · = no result shown; ! = not confirmed by another sample. Unless noted, calls come from the whole dose curve.

SMILES	NS1 function inh	CHX counter-1	Shiga inhibitor	SARS PLP yeast	CHX counter-2
Cc1nn(C)c(C(=O)N/N=C/c2cc3c(cc2Br)OCO3)c1Br	11%	-2	-4	-9%	·
Cc1ccc(Cl)cc1NC(=O)COC(=O)c1ccc(COc2ccc3c(C)cc(=O)oc3c2)cc1	-13%	-1	39*	-14%	2%
O=C(Nc1ccccc1)c1ccccc1O	-110%	18	59*	-23%	22µM*
O=C(O)c1ccn(Cn2cnc3ccccc32)n1	?	7	27*	7%	-1%
O=C1Cc2cc([N+](=O)[O-])ccc2N1c1c(Cl)cccc1Cl	16%	-3	64*	-3%	-5%
Cc1ccc(N=C2NC(=O)CS2)cc1C	-10%	8	14	4%	·
Cc1noc(C)c1S(=O)(=O)Nc1cccc(CO)c1	2%	0	45*	1%	-1%
CCN(CC)S(=O)(=O)c1ccc2c(c1)C(=NO)c1cc(S(=O)(=O)N(CC)CC)ccc1-2	-2%	1	26	3%	·
CCNC(=S)N1CCC(C(O)(c2ccccc2)c2ccccc2)CC1	16%	-3	-13	0%	·
CCCn1c(C)cc(/C=C(\C#N)C(=O)OCC(=O)Nc2ccc(OC)c(Cl)c2)c1C	1%	12	61*	-3%	4%
COc1ccc(NC(=O)Nc2ccccc2C(=O)N2CCCC2)cc1	3%	6	25	2%	·
CCOc1ccc(N(CC(=O)Nc2ccc(C)c(C)c2)S(=O)(=O)c2c(C)[nH]c(=O)[nH]c2=O)cc1	-11%	5	25	1%	·
COC(=O)c1ccc(CSCc2ccc(C(=O)OC)o2)o1	-3%	1	38*	0%	-1%
Cc1cc(C(=O)Nc2ccccc2C)on1	10%	0	-2	1%	·
O=C(Nc1ccccc1F)C1CCCN1S(=O)(=O)c1ccc(Cl)cc1 (centres undefined)	·	·	·	-3%	·
Cc1nn(-c2ccc(Cl)cc2)c(N)c1C(O)(CSc1nccn1C)C(F)(F)F (centres undefined)	-5%	13	69*	-8%	0%
CCCc1cc(=O)oc2cc(C)cc(OCC(=O)NCc3ccccn3)c12	-4%	12	122*	1%	-3%
COc1ccc(N/C=C(\C#N)c2nc3ccccc3n2C)c(OC)c1	-6%	-2	81*	-6%	?
CCOCCCNC(=O)c1ccc(C2SCC(=O)N2Cc2ccccc2)cc1 (centres undefined)	-5%	-2	·	-1%	·
COCCCNC(=O)NC(=O)c1ccccc1	17%	5	18*	22%	2%
CN(C)c1ccc(/C=C/C#N)cc1	-4%	9	31*	0%	5%
Cc1sc(NC(=O)C2CCCC2)c(C#N)c1C	-2%	1	19*	-15%	1%
Cc1ccc(S(=O)(=O)N2CCN(C(=O)C(C)Cn3cncn3)CC2)cc1C (centres undefined)	4%	-2	-12	0%	·
CN1CC(c2ccccn2)C2(SC(=S)N(Cc3ccccc3)C2=O)C12C(=O)Nc1ccccc12 (centres undefined)	?	1	71*	-14%	-5%
CCNC(=O)CSc1nnc(CN2CCCCCC2=O)n1-c1ccccn1	·	8	2	0%	·
SMILES	NS1 function inh	CHX counter-1	Shiga inhibitor	SARS PLP yeast	CHX counter-2
Cc1cc(NC(=O)c2ccc(Br)o2)ccc1NC(=O)c1ccco1	-25%	9	61*	-10%	5%
CCN1C(=O)/C(=C/c2ccc(OC)c(OC)c2)N=C1SCC(=O)NCc1ccco1	16%	1	26*	-7%	3%
Cc1c(NC(=O)COC(=O)C23CC4CC(CC(Br)(C4)C2)C3)c(=O)n(-c2ccccc2)n1C	·	-1	-3	0%	·
COc1ccc(NC(=O)/C=C/c2cc(OC)c(OC)c(OC)c2)cn1	-5%	8	14	0%	·
CN(Cc1nccn1C)C(=O)C1CCC(=O)N(CCc2ccc(Cl)cc2)C1 (centres undefined)	2%	-1	-19	0%	·
Cc1ccccc1NC(=O)OCc1cccnc1Oc1ccc(Cl)cc1	·	1	17	-7%	·
CCOC(=O)c1cn(Cc2ccc(C)cc2)nn1	10%	11	45*	0%	-3%
COc1ccc(/C=C2\CC/C(=C\c3ccc(OC)c(OC)c3)C2=O)cc1OC	11%	8	2	1%	·
O=C(COC(=O)CCc1ccc(S(=O)(=O)N2CCOCC2)cc1)Nc1ccccc1OC(F)F	·	·	·	15%	·
Nc1nccc(Nc2ccc(S(N)(=O)=O)cc2)n1	-3%	·	·	·	·
O=C(CCn1c(=O)oc2ccccc21)N1CCc2ccccc21	-6%	18	-6	-1%	·
O=C(c1ccccc1)c1ccc(-n2cnnc2)c([N+](=O)[O-])c1	-12%	-3	-7	-2%	·
O=C(NCc1ccccc1Cl)c1cnc2ccccc2n1	-29%	-1	46*	-10%	7%
Cc1ccc(S(=O)(=O)N(C)C)cc1NC(=S)NCc1ccco1	·	-1	-16	1%	·
COc1ccc(/C=C/C(=O)NCC(=O)N/N=C(/C)c2ccc(Cl)cc2)cc1	-9%	12	1	-2%	·
O=C1C(Cl)=C(Nc2ccccc2)C(=O)c2ccccc21	1%	9	69*	-18%	?
NS(=O)(=O)c1ccc(CNC(=O)c2ccc(S(=O)(=O)NCc3ccco3)cc2)cc1	·	·	·	2%	·
CCc1ccc(CNC(=O)c2ccc(OC3CCN(C(C)=O)CC3)c(OC)c2)nc1	12%	-7	-16	-3%	·
NC(=O)[C@@H]1CCCN1C(=O)c1ccc2nc(Cc3cccc(Cl)c3)oc2c1	-5%	-2	24*	-5%	0%
Cc1cc(C(=O)N/N=C/c2c(C)[nH]n(-c3ccccc3)c2=O)n[nH]1	-9%	9	-7	28%	·
O=c1c2ccccc2sc2ccc(Cl)cc12	-6%	11	16	8%	·
CC(C)(C)c1cc(CCC(=O)N2CCC2)cc(C(C)(C)C)c1O	-86%	14	14*	-8%	5%
Cc1cc(C(=O)NCc2cccnc2)no1	3%	-2	-8	-3%	·
Cc1nn(C(=O)Cn2ccc([N+](=O)[O-])n2)c(C)c1Cl	3%	-4	-11	-3%	·
Cc1c(Cl)cccc1NC(=S)NCCC(c1ccccc1)c1ccccc1	19%	10	17	-55%	·
SMILES	NS1 function inh	CHX counter-1	Shiga inhibitor	SARS PLP yeast	CHX counter-2
CCn1c(SCC(=O)Nc2cc(C)on2)nnc1-c1cccc(C)c1	1%	1	93*	-1%	-5%
COC(=O)C(O)(c1ccc(N(C)S(=O)(=O)c2ccccc2)cc1)C(F)(F)F (centres undefined)	-12%	13	84*	-2%	?
COc1ccc(NC(=O)c2cccnc2Nc2ccc(OC)cc2)cc1	-3%	5	42*	-26%	1%
Cc1cccc(NC(=O)C2CCCC2)c1	-6%	-3	36*	-8%	3%
COc1cc(CN2CCN(CC#Cc3ccccc3)CC2CCO)cc(OC)c1 (centres undefined)	-11%	8	20*	0%	-1%
Cc1ccc(NC(=S)c2nc3ccccc3s2)cc1	-8%	20	73*	-3%	0.71µM*
